The source of these data is PubChem BioAssay AID493192 (National Center for Advancing Translational Sciences (NCATS), 2011).

Results filed as inconclusive are left out. The source made the active and inactive calls. Calls come from the whole dose curve; as a rule, active = well fitted activation curve with a large enough effect; inconclusive = small, poorly fitted or top-dose-only effect; inactive = no such curve, though single readings can be large or run the other way.
Potency is the fitted concentration of half-maximal effect.

A short description of the assay: qHTS Assay for Identifying a Potential Treatment of Ataxia-Telangiectasia: Hit Validation. For activity change, positive = activation: 0% is about no effect.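 Note: phospho-KAP1 level by AlphaLISA as a proxy for ATM-like kinase activity.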 To be noted: Ataxia-telangiectasia cell-based hit validation qHTS, in ATM-null A-T patient fibroblasts; series mostly up to 76.9 µM; activity change, positive = activation: at the top concentration. In short, it runs like this: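 KAP-1 phosphorylation was read by AlphaLISA as a measure of ATM-like activity in ATM-null F2112 fibroblasts. Compounds spanned up to 76.7 uM final, with 60 min exposure at 37C and a 6 hr detection incubation at 25C.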
As for `O=C(CN1CCN(Cc2ccccc2)CC1)Nc1ccc(Cl)cc1`, the “activity change, positive = activation” value was 10.5% (inactive).
As to `COc1ccc(-c2csc(-c3ccc(O)cc3)n2)cc1`, the “activity change, positive = activation” value is 10.1% (inactive).
Turning to `CC(C)(CN1CCN(c2ccccc2)CC1)NS(=O)(=O)c1ccccc1`, the “activity change, positive = activation” value is -6.25% (inactive).
Take `N=c1ccn(Cc2ccc([N+](=O)[O-])cc2)cc1`: the “activity change, positive = activation” value was 9.64% (inactive).
Same read-out and setting: the figure for `N#CCN1C(=O)C(=O)N(Cc2cccc(Cl)c2)C1=O` is 0% (inactive).
For `COCCCNC(=O)c1c[nH]c2ccc(S(=O)(=O)N(C)c3ccccc3C)cc2c1=O`, the “activity change, positive = activation” value is 2.81% (inactive).
On the same count and under the same terms, the figure for `COc1ccc(NS(=O)(=O)c2ccc(N3CC(O)=C(c4ccccc4)C3=N)cc2)cc1` is -5.56% (inactive).
The same measure, in the same setting: the figure for `COC(=O)N/N=C/c1ccccc1OCCOc1ccc(OC)cc1` is 14.9% (inactive); for `O=C1/C(=C/c2ccc(N3CCOCC3)o2)SC(=Nc2ccccc2)N1CCc1c[nH]c2ccccc12` it is 0.694% (inactive); for `Cc1nn(C)c(Cl)c1CN1CCN(C2CCCC2)C(CCO)C1` (configuration not stated) it is 4.2% (inactive).
On to `Cc1oc2c(c(C)cc3oc(=O)c(CC(=O)NCC(=O)NCC(=O)O)c(C)c32)c1C`, for which the Potency was 32.8 µM (active).
For `COc1ccc(C(CNC(=O)C(Cc2ccccc2)NC(N)=O)N(C)C)cc1` (configuration not stated), the “activity change, positive = activation” value is 14.7% (inactive).
On the same count and under the same terms, the figure for `COc1ccc(N(CCC#N)C(=O)/C(C#N)=C\c2cccs2)cc1` is -3.5% (inactive).
For `COCCNC(=O)c1c(N)n(-c2cccc(C)c2)c2nc3ccccc3nc12`, the Potency was 41.2 µM (active).
As to `CC(C)CN(CC(C)C)C(=O)c1cc2c(=O)n3ccccc3nc2s1`, the “activity change, positive = activation” value is 23.6% (inactive).
Same read-out and setting: the figure for `CC(C)CNS(=O)(=O)c1cc(C(=O)O)c(Cl)cc1Cl` is -1.75% (inactive).
Turning to `N#C/C(=C/c1ccc(F)cc1)C(N)=S`, the “activity change, positive = activation” value is 21.9% (inactive).
The same measure, in the same setting: the figure for `COc1cc(C(=O)NCCC(=O)NCCCN2CCCCC2)cc(OC)c1OC` is 22.5% (inactive); for `O=C(Nc1cccc([N+](=O)[O-])c1)N1CCCc2ccccc21` it is -2.8% (inactive).
The same measure, in the same setting: the figure for `CC(C)C1CC(CCN)(c2ccccc2)CCO1` (configuration not stated) is 16.8% (inactive); for `COc1ccccc1N1CCN(C(=O)c2cc(=O)c3c(C)cc(C)cc3o2)CC1` it is -2.01% (inactive); for `CCC12CN(C(=O)c3ccc([N+](=O)[O-])cc3)CC(CC)(CN(C(=O)c3ccc([N+](=O)[O-])cc3)C1)C2=O` it is 16.7% (inactive).
Turning to `CNC(=O)c1ccc(-c2cc3onc(-c4ccccc4)c3c(=O)n2C)cc1`, the “activity change, positive = activation” value was 15.7% (inactive).
On to `Cc1cccc(C)c1NC(=O)COC(=O)c1cc(=O)c2ccccc2o1`, for which the “activity change, positive = activation” value is 1.61% (inactive).
Consider `Cc1ccc(C)c(-n2c(SCC(=O)NC(C(=O)O)C(C)C)nnc2-c2cccc(Cl)c2)c1` (configuration not stated), for which the Potency was 36.8 µM (active).
As for `O=C(C[n+]1cccc2ccccc21)c1ccc(NC(=O)c2ccccc2)cc1`, the “activity change, positive = activation” value is 0.803% (inactive).
On the same count and under the same terms, the figure for `CSc1nc(SCC(=O)O)c2c3c(sc2n1)COC(C)(C)C3` is -4.55% (inactive).
On the same count and under the same terms, the figure for `CCc1ccc(NC(=O)N[C@H](C(=O)O)C(C)CC)cc1` (some centres not stated) is 10.8% (inactive); for `COc1ccccc1C1CCN(C(=O)c2ccc(Cl)cc2)CC1` it is 11.6% (inactive).
For `CCOC(=O)Cn1c(-c2ccccc2)cc(SC)c(C#N)c1=O`, the “activity change, positive = activation” value was -6.94% (inactive).
On the same count and under the same terms, the figure for `O=C(OCCc1cc2ccccc2c(=O)o1)c1cccc(Br)c1` is -10% (inactive).
The same measure, in the same setting: the figure for `Cc1cc2c(c(=O)o1)C(CCC1CCCCC1)C(C#N)=C(N)O2` (configuration not stated) is 19.3% (inactive).
Take `CNC(=O)c1ccc(-c2sc3nc(N4CCOCC4)c4c(c3c2N)CC(C)(C)OC4)o1`: the Potency was 29.2 µM (active).
In the case of `CCOC(=O)CNS(=O)(=O)Cc1ccccc1`, the “activity change, positive = activation” value is 7.69% (inactive).
On the same count and under the same terms, the figure for `Oc1cccc(NC(=S)N=Nc2c(O)[nH]c3ccccc23)c1` is 5.62% (inactive).
Take `CCc1ccc(NC(=O)CNCc2ccc(OC)c(OC)c2)cc1`: the “activity change, positive = activation” value was -3.12% (inactive).
As to `COC(=O)c1ccc2[nH]c3cccc(/C(=C/c4ccccc4)c4ccccc4)c3c2c1`, the “activity change, positive = activation” value was 8.33% (inactive).
